Screening results: PubChem BioAssay, National Center for Advancing Translational Sciences (NCATS)
HCV inh – qHTS Assay for Inhibitors of Hepatitis C Virus (HCV) | Huh7.5.1 HCVcc-Cre infection, luciferase reporter, 44 h | actives 3.4% (n = 340,000) | Potency, µM (titrated, usually from 41.8 µM), inactives show at the highest dose activity change, negative = inhibition, most hits filed as inhibitors; also: potency is read from the fitted curve at half-maximal effect; % is scaled to controls: 0 for no effect and ±100 for the full control effect
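Compounds are dispensed onto cells plated 4 h earlier at 1,000 per well, with HCVcc-Cre virus (about 0.5 moi) added next. Following 44 h of culture, luminescent signal is measured for 15 sec after 15 min with substrate at room temperature.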
Pf growth 48h – Primary qHTS for delayed death inhibitors of the malarial parasite plastid, 48 hour incubation; P. falciparum luciferase growth in erythrocytes, 48 h; Potency, µM (titrated, usually from 28.7 µM), for inactives: at the highest dose activity change, negative = inhibition, actives largely listed as inhibitors; actives 5.9% (n = 310,000); AID 504832, 2011; also: potency is read from the fitted curve at half-maximal effect; % is scaled to controls: 0 for no effect and ±100 for the full control effect
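Luciferase-expressing P. falciparum in infected erythrocytes (2% hematocrit, 0.1% parasitemia final) in RPMI 1640/0.5% Albumax were exposed to compound for 48 hours at 37 C, 5% CO2; growth read as luminescence.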
Cycloheximide cs – Cycloheximide Counterscreen for Small Molecule Inhibitors of Shiga Toxin; cell reporter, cycloheximide protein synthesis inhibition counterscreen; max response, %; actives 12% (n = 300,000); in the data active = max response mostly above about 13%, no sharp cut-off; inactive = mostly below about 14%; also: read at 38.3 µM for the half of the compounds with a filed dose; 0% is about no effect
Pf growth 96h – Primary qHTS for delayed death inhibitors of the malarial parasite plastid, 96 hour incubation; P. falciparum luciferase reporter growth, 96 h; Potency, µM (titrated, usually from 28.7 µM), for inactives: at the highest dose activity change, negative = inhibition, actives largely listed as inhibitors; actives 6.9% (n = 320,000); AID 504834, 2011; also: potency is read from the fitted curve at half-maximal effect; % is scaled to controls: 0 for no effect and ±100 for the full control effect
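P. falciparum expressing integrated firefly luciferase grown in erythrocytes (2% hematocrit, 0.05% parasitemia final) with compounds for 96 hours at 37 C, 5% CO2. Growth inhibition read as loss of luminescence after adding luciferase detection reagent.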
HCMV antiviral – qHTS Assay for inhibitors of the human cytomegalovirus (HCMV); HFF cells, HCMV-luciferase reporter, 72 h; hits give low values; AID 1259415, 2018; activity change, negative = inhibition, % at 57.5 µM; actives 4.5% (n = 410,000); in the data active = activity change below about -60%; inconclusive = no clear call, values can overlap the other calls; inactive = above about -39%; also: % is scaled to controls: 0 for no effect and ±100 for the full control effect
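Steps: HFFs plated, 16 h 37C; compounds added; HCMV-luciferase added to MOI 1 PFU/cell; 72 h 37C; OneGlo reagent, 5 min room temperature; luminescence read, normalized to controls.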
Shiga toxin inh – A qHTS for Small Molecule Inhibitors of Shiga Toxin; Vero cells, Shiga toxin protein synthesis inhibition reporter; actives 9.2% (n = 290,000); inhibition, % at 38.7 µM; in the data active = inhibition mostly above about 28%, no sharp cut-off; inactive = mostly below about 43%; also: 0% is about no effect
An asterisk follows results filed as active; i = inactive; ? = inconclusive; / = no result given; [ ] = remark or other dose. The list is not random: actives were taken first. Their share in the collection is about 21%. Unless noted, calls follow the shape of the dose curve; as a rule, active = well fitted inhibition curve with a large enough effect; inconclusive = small, poorly fitted or top-dose-only effect, or another doubt; inactive = no such curve, though single readings can be large or run the other way.

SMILES	HCV inh	Pf growth 48h	Cycloheximide cs	Pf growth 96h	HCMV antiviral	Shiga toxin inh
COc1ccc(/C=N/N=C(\N)c2nonc2N)cc1	7%	i	15	1.3µM*	-24	44*
Cc1ccccc1Nc1cc(=O)oc2ccccc12	-23%	/	7	13µM*	-27	17
Cc1ccc2c(c1)C(c1ccc(F)cc1)N(C(=O)C(C)C)CC(=O)N2 (configuration not stated)	/	/	/	/	-105*	/
Cc1onc(-c2c(Cl)cccc2Cl)c1COC(=O)c1ccc(Cl)cc1[N+](=O)[O-]	?	?	-1	?	-4	-3
O=c1c2sccc2nc(SCc2cc(=O)n3cc(Br)ccc3n2)n1Cc1ccccn1	-21%	174%	26*	?	40	93*
COC(=O)c1ccccc1NC(=O)C1CCN(C(=O)Cc2ccccc2)CC1	?	?	-1	103%	-12	-12
CCc1ccccc1NC(=O)Nc1ccc2c(c1)OCO2	?	71%	35*	-21%	3	27
Cc1cc(C)cc(NC(=O)CCCn2c3ccccc3c(=O)c3ccccc32)c1	/	/	/	/	-77*	/
O=C(CCC(=O)c1ccc(F)cc1)Nc1ccc(Cl)cc1	/	/	/	/	20	/
CCn1c(-c2ccccc2O)n[nH]c1=S	9%	14%	-1	18%	-1	3
O=[N+]([O-])c1ccc(NCCNc2ccc(Cl)nn2)cc1	?	/	0	-17%	-12	-18
Cc1ccc(C(C[N+](=O)[O-])c2c(N)n(C)c(=O)n(C)c2=O)cc1 (configuration not stated)	13%	?	-8	?	57	-2
O=C(O)c1cc(C(=O)O)cc(-c2ccc(/C=c3/sc4nc5ccccc5n4c3=O)o2)c1	5%	-10%	-2	-9%	/	23
COc1ccc(OC)c(CNS(=O)(=O)c2ccc(-c3cc(C(F)(F)F)on3)s2)c1	/	/	/	/	-70*	/
Cc1ccc(OCC(=O)N/N=C\c2cccs2)c([N+](=O)[O-])c1	-3%	0%	39*	27%	9	37*
CCOc1ccccc1NC(=O)C1CCN(C(=O)Cc2ccccc2)CC1	2.2µM*	?	-1	?	-6	-9
Cc1ccc2sc(NNC(=O)c3cc(=O)c4ccccc4o3)nc2c1C	6%	-34%	16*	?	?	44*
COc1ccc(C(=O)COC(=O)c2cccnc2SC)cc1	-10%	34%[5.75 µM]	30*	?	-27	48
Clc1cccc(C2=NOC(c3nnc(-c4ccccc4)o3)C2)c1 (configuration not stated)	-11%	2%	-2	20%	-16	-3
COc1ccccc1C(=O)NCCCCNC(=O)c1ccccc1OC	-13%	/	/	/	-12	/
Cc1cc2cc(CCNC(=O)c3ccc(S(=O)(=O)N4CCCC4)cc3)c(=O)[nH]c2cc1C	?	9.3µM*	-1	?	-14	13
Cc1cccc(C)c1NC(=O)c1sc(Cl)nc1C	10%	-14%	1	20%	-15	14
Cc1nc(NC(=O)c2ccc(Br)s2)sc1C(=O)N(C)C	-1%	212%	44*	2%	143	50*
COc1ccc(C(=O)N(C)C2CCN(C)CC2)cc1S(=O)(=O)Nc1cc(Cl)ccc1Cl	12%	-12%	-1	-2%	/	23
O=C1NC(=O)N(Cc2ccccc2)C(=O)/C1=C/c1cnn(-c2ccccc2)c1	/	39%	30*	379%	/	51*
Cc1noc2ncc(C(=O)c3cc(F)ccc3O)cc12	-15%	/	-1	8.3µM*	24	9
O=C(Nc1ccccc1Cl)OCC#CCOC(=O)Nc1ccccc1Cl	/	/	/	/	-12	/
Oc1ccccc1-c1cc(C(F)(F)C(F)F)[nH]n1	?	?	22*	16%	-33	28*
CCOc1ccc(-c2c(C(=O)N/N=C/c3cccs3)nnn2-c2nonc2N)cc1	-5%	8%	0	-15%	?	25
